Mdm2-MdmX inh: inhibitors of human Mdm2/MdmX interaction. O15151+Q00987. 330,000 tested, 3% active. SaOS-2 split-luciferase Mdm2/MdmX complementation, luminescence. AID 485346. inhibition, % at 8 µM;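 active = inhibition of at least 50% at 8 µM in the primary screen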
Target sequence (O15151 whole entry, looked up): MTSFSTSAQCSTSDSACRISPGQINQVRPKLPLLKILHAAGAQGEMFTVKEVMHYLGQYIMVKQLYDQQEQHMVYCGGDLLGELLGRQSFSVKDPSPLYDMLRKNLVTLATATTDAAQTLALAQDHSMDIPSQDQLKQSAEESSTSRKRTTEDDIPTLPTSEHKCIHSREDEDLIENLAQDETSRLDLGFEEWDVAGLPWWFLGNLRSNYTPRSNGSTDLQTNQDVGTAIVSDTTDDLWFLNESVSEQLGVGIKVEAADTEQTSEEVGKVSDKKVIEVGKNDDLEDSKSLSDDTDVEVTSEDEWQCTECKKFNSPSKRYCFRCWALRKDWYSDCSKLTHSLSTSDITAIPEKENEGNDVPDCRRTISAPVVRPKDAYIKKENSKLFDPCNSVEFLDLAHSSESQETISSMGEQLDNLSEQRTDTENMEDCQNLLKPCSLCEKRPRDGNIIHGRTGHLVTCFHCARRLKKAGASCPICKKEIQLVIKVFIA
Target sequence (Q00987 whole entry, looked up): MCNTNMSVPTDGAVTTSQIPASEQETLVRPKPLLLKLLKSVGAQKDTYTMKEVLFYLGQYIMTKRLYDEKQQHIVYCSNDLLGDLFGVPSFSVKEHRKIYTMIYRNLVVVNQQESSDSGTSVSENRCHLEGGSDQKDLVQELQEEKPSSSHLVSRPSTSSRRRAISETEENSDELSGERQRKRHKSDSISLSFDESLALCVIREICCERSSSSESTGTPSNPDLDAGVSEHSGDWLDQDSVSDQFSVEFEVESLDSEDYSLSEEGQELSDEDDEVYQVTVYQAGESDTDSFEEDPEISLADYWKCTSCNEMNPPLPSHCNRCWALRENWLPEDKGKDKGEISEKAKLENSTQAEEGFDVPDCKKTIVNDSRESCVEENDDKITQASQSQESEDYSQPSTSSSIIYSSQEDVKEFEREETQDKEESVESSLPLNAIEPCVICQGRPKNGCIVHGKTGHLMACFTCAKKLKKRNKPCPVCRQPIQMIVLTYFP
Beta cell apopt: blocks beta cell apoptosis. AID 435005. 300,000 tested, 0.8% active. INS-1E cytokine-induced death, ATP luminescence, 48 h; percent of positive-control rescue, neutral wells zero. protection from apoptosis, % (concentration not given with the values);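 active = Every replicate reaches about 75%, or at least half do and their mean reaches it too, limit read from the data; inconclusive = At least half of replicates reach the limit but their mean does not; inactive = Under half of replicates reach the limit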;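 also: higher means more ATP so stronger rescue from cytokine killing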
Jurkat NFkB inh: lowers PMA/ionomycin-induced NF-kB signal in Jurkat cells; PMA/ionomycin-induced NF-kB luciferase reporter, luminescence; inhibition, % at 4 µM; 330,000 tested, 0.53% active; in the data active = inhibition above about 50%
697 NFkB inh: inhibitors of the PMA/ionomycin-induced NF-kB reporter in 697 B cells | inhibition, % at 4 µM | 697 B-cell NF-kB luciferase reporter, 16 h | 330,000 tested, 0.33% active; in the data active = inhibition above about 35%
NTR1 ag: activates human neurotensin receptor 1. NTR1-U2OS beta-arrestin-GFP spot imaging, agonist mode. activation, % at 20 µM. 330,000 tested, 0.17% active. AID 493036;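 active = activation at or above 40% of the spot to cytoplasm intensity ratio, with at least 20 cells analyzed; inconclusive = wells under 20 cells, flagged as cytotoxic or low count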
A1 inh: inhibitors of the anti-apoptotic protein A1, read as caspase activation. MEF A1-2A-BIM cells, Caspase-Glo 3/7 luminescence, 3 h; percent of clofoctol response, vehicle zero. caspase activation, % (test concentration not listed). 330,000 tested, 0.066% active. AID 2462;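 active = over half of replicate activation scores above 10%, or exactly half above 10 with the replicate mean above 10; inconclusive = replicate mean below 10 yet half the replicates above 10; inactive = over half of replicates below 10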
Mdm2-MdmX conf: confirmation of human Mdm2/MdmX interaction inhibitors; shares compounds with Mdm2-MdmX inh; Mdm2-MdmX binding, luminescent assay; inhibition, % at 8 µM; 10,000 tested, 55% active; AID 489028; in the data active = inhibition above about 40%
Full FLuc ctr: full-length luciferase inhibition in Mdm2/MdmX counter-screen; SaOS-2 full-length luciferase counterscreen, luminescence; inhibition, % at 8 µM; 6,200 tested, 77% active; shares compounds with Mdm2-MdmX inh;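 active = mean inhibition at 8 µM reaching about 37%, which flags the compound as non-specific, limit read from the data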;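 also: p53-null SaOS-2 cells with luciferase driven by a doxycycline-inducible promoter; compound on cells about two nights before reading with doxycycline added after day one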
Large screens that a line does not name were inactive (follow-up assays come after a bar, where shown). Most compounds without a hit are left out; they make up all but 3.8% or so of the library.

COc1ccc(C(=O)NCC(=O)Nc2ccc(-c3ccccc3)cc2)cc1	Mdm2-MdmX inh 51 | Mdm2-MdmX conf 68 | Full FLuc ctr 62
COc1ccc(NC(=O)CN(C)C(=O)/C=C/c2ccc(OCc3ccccc3)cc2)cc1	Mdm2-MdmX inh 52 | Mdm2-MdmX conf inactive
CC[C@@H](C)CN1C(=O)N[C@@H](c2ccccc2)C(C(C)=O)=C1C	none
CC(=O)c1cccc(NC(=O)CNC(=O)c2sc3ccccc3c2Cl)c1	Mdm2-MdmX inh 76 (no result: Beta cell apopt) | Mdm2-MdmX conf 48 | Full FLuc ctr 55
CCOC(=O)c1cnc(-n2nc(C)cc2C)nc1NC1CCCC1	Mdm2-MdmX inh 76, Beta cell apopt 97 | Mdm2-MdmX conf 42 | Full FLuc ctr 43
Cc1ccc(C(=O)OCC(=O)NNC(=O)c2ccc([N+](=O)[O-])cc2)o1	none
Cc1nc2c(-c3ccc(Cl)cc3)cnn2c(N)c1-c1ccc(F)cc1	Mdm2-MdmX inh 87.6 | Mdm2-MdmX conf 84.6 | Full FLuc ctr 105.0
COc1ccccc1C(=O)Nc1ccc2c(c1)CCCN2C(=O)c1ccccc1	none
CC(C)c1ccc(O)c(NC(=S)NC(=O)c2ccc3c(c2)OCO3)c1	none
Cc1cc(C=C2C(=O)c3ccccc3C2=O)c(C)n1-c1ccccc1	Mdm2-MdmX inh 61.8 | Mdm2-MdmX conf 56.0 | Full FLuc ctr inactive
N/C(CCS(=O)(=O)c1ccc(Cl)cc1)=N\OC(=O)c1ccccc1Cl	Mdm2-MdmX inh 91.6 (no result: Beta cell apopt) | Mdm2-MdmX conf 86.7 | Full FLuc ctr 49.6
O=C(OCC(=O)N1CCCC1=O)c1nc(Cl)c(Cl)c(Cl)c1Cl	Mdm2-MdmX inh 77.3 | Mdm2-MdmX conf inactive
O=C(Nc1cnccn1)Nc1cccc(Cl)c1Cl	Mdm2-MdmX inh 77 | Mdm2-MdmX conf 68 | Full FLuc ctr 105
CN(C)/C=C/C(=O)c1ccc2noc(-c3cccc(F)c3)c2c1	Mdm2-MdmX inh 53 | Mdm2-MdmX conf inactive
O=C(NCCCN1CCCC1=O)Nc1ccccc1F	none
COc1ccc(OCC(=O)Nc2nc3c(s2)CCCC3)cc1	none (no result: Beta cell apopt, A1 inh)
O=C(Nc1ccc(Cl)cn1)c1ccccc1[N+](=O)[O-]	none
CCCCNc1ccc(C(CC(N)=O)NC(=O)Cc2ccc(Br)cc2)cc1[N+](=O)[O-] (centres undefined)	Mdm2-MdmX inh 87 | Mdm2-MdmX conf 60 | Full FLuc ctr 53
COc1ccc(-c2cn[nH]c2-c2ccc(OCc3ccc(F)cc3)cc2O)cc1OC	none
CC1Cc2ccccc2N1C(=O)CN1CCN(Cc2ccccc2)CC1 (centres undefined)	none (no result: Beta cell apopt)
O=C(NCCC(=O)N1CCCC1)c1ccccc1Cl	none
CCOC(=O)C1=C(N)n2c(s/c(=C/c3ccccc3)c2=O)=C(C(=O)OCC)C1c1ccccc1 (centres undefined)	Mdm2-MdmX inh 51 | Mdm2-MdmX conf inactive
COc1ccc(S(=O)(=O)NCC2CCCN(Cc3cn(C)nc3C)C2)cc1 (centres undefined)	none
Cc1ccc2[nH]c(=O)c3cc(C(=O)N(C)c4ccc(C)c(C)c4)sc3c2c1	Mdm2-MdmX inh 65 | Mdm2-MdmX conf 40 | Full FLuc ctr 67
Cc1cc([N+](=O)[O-])cc(/C=N\NC(=O)C2COc3ccccc3O2)c1O (centres undefined)	Mdm2-MdmX inh 52 | Mdm2-MdmX conf 40 | Full FLuc ctr inactive
CC1=C(C(N)=O)C(c2cccs2)NC(=S)N1 (centres undefined)	none
Cc1cc(N2CCN(S(=O)(=O)c3ccccc3)CC2)nc2c(C)cccc12	none
CCOC(=O)c1ccc(NC(=O)c2nc[nH]c2C(=O)N[C@@H](Cc2ccccc2)C(=O)OC(C)(C)C)cc1	Mdm2-MdmX inh 62.1 | Mdm2-MdmX conf inactive
CC(=O)Nc1nc(-c2ccccc2)c(-c2ccccc2)o1	none
COc1cc(OC)cc(C(=O)O/N=C(\N)c2cccc(C)c2)c1	Mdm2-MdmX inh 73 | Mdm2-MdmX conf 44 | Full FLuc ctr 105
O=[N+]([O-])c1c(NCCCO)cc(Sc2nc3ccccc3s2)c2nonc12	Mdm2-MdmX inh 99 | Mdm2-MdmX conf 56 | Full FLuc ctr inactive
COCCn1c(N)c(S(=O)(=O)c2cccs2)c2nc3ccccc3nc21	none
COc1ccc(/C=C/C(=O)N(C)CC(=O)Nc2cccc(F)c2)cc1S(=O)(=O)N1CCCCC1	Mdm2-MdmX inh 51.7 (no result: Beta cell apopt, A1 inh) | Mdm2-MdmX conf 55.4 | Full FLuc ctr 68.7
CC1CCCN(S(=O)(=O)c2ccc(NC(=O)CN3C(=O)NC(C)(c4ccccc4)C3=O)cc2)C1 (centres undefined)	none
O=C(O)c1cc2c(s1)-c1ccccc1CC2	none
O=C(CCN1N=C(c2ccccc2)CCC1=O)NCC1COc2ccccc2O1 (centres undefined)	none
Cc1ccccc1CN1CCc2cc([N+](=O)[O-])ccc21	none
Cc1[nH]c2ccccc2c1/C=N/NS(=O)(=O)c1ccccc1	none
NC(=S)NC(c1ccccc1)c1ccncc1 (centres undefined)	none
O=[N+]([O-])c1cccc(-c2nc(-c3ccccc3)c(-c3cccs3)[nH]2)c1	none
Cc1nn(CCCC(=O)NCCc2ccccc2)c(=O)c2nccn12	none
O=S(=O)(c1ccc2ccccc2c1)n1cccn1	none
CC1Nc2ncnc(N3CCc4ccccc4C3)c2N(Cc2ccc(Br)cc2)C1=O (centres undefined)	Mdm2-MdmX inh 54 | Mdm2-MdmX conf inactive | Full FLuc ctr 58
Cc1cc(Sc2nnc(N)s2)c2ccccc2n1	Mdm2-MdmX inh 50 (no result: Beta cell apopt) | Mdm2-MdmX conf inactive | Full FLuc ctr inactive
O=C1CCNc2cc3ccccc3cc21	Mdm2-MdmX inh 65 | Mdm2-MdmX conf 61 | Full FLuc ctr 49
COC(=O)c1ccc(C)c(NS(=O)(=O)c2ccc(OC)cc2)c1	Mdm2-MdmX inh 70.1 | Mdm2-MdmX conf 60.5 | Full FLuc ctr 100.2
O=C(Nc1ccc(N2CCOCC2)cc1)c1cnccn1	Mdm2-MdmX inh 53.8 (no result: Beta cell apopt) | Mdm2-MdmX conf inactive
C=CCC[C@H](Cc1ccc(F)cc1)C(=O)OC[C@H](Cc1c[nH]c2ccccc12)NC(=O)[C@H](CC=C)CC(=O)NCCO	none
CC(C)(C)OC(=O)[C@H](Cc1ccccc1)NC(=O)c1[nH]cnc1C(=O)N[C@@H](Cc1ccccc1)C(=O)OCc1ccccc1	none
O=S(=O)(Nc1nc2ccccc2nc1Nc1cccc(S(=O)(=O)N2CCCCC2)c1)c1ccccc1	Mdm2-MdmX inh 81.5 | Mdm2-MdmX conf 78.7 | Full FLuc ctr 42.7

Source: PubChem (several laboratories)
